In the supplement of paper PMC6555819:

Tests used:
Assay in all cases: PBM binding z-score (relative to random genomic background probes); higher = stronger binding; sequences stand for … in GC…GCGATTGACAGCGTAGAATGAAGG
[1] = system: RARb homodimer (NR concentration 270 nM)
Method in brief: (§1)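 Probes were double-stranded and carried 34-nt variable regions with direct-repeat seeds, single-nucleotide variants, half-site ablations and random human genomic background sequences, printed on custom Agilent 4×180K protein-binding microarrays. Arrays were incubated 1 h with ligand-free nuclear receptor dimers in PBS pH 7.4, 2% milk, 0.02% Triton X-100, 1 mM DTT, 0.2 mg/mL BSA and 0.4 mg/ml salmon testes DNA. Antibodies against each partner (one per run) detected binding, and scanned fluorescence was regression-normalized. Binding z-scores use the random background probes as reference.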

[2] = system: RARg:RXRa (NR concentration 270 nM, RXRa partner concentration 90 nM)
Method in brief: as §1

[3] = system: RARg homodimer (NR concentration 270 nM)
Method in brief: as §1

[4] = system: RXRa DBDmut IVT, anti-RXR (DBD mutation: RXRa K156A/R161A, NR concentration 90 nM)
Method in brief: as §1

[5] = system: RXRa homodimer (NR concentration 180 nM)
Method in brief: as §1

[6] = system: THRa:RXRa (NR concentration 90 nM, RXRa partner concentration 90 nM)
Method in brief: as §1

[7] = system: THRa homodimer (NR concentration 90 nM)
Method in brief: as §1

[8] = system: VDR homodimer (NR concentration 270 nM)
Method in brief: as §1

Sequence	PBM binding z-score [1]	PBM binding z-score [2]	PBM binding z-score [3]	PBM binding z-score [4]	PBM binding z-score [5]	PBM binding z-score [6]	PBM binding z-score [7]	PBM binding z-score [8]
ATCGAAATGTCGAGGTGAGTATAGAGAAAGGGAA	-0.158	0.381	0.595	-0.737	0.198	1.24	0.217	-0.583
TCGAGTTGGTTACCAATGGGGCATTCAGCTTTCT	-0.231	-0.62	-0.85	0.662	-0.558	-0.69	-1.23	-0.117
TCGAGTAGGTTACCATTGGGGCATTCAGCTTTCT	0.675	0.565	0.217	0.45	0.293	0.633	-0.238	-0.46
ATATGTAGGTTATCGGGACATTCAGTTTGCGCAT	1.09	0.79	1.16	0.776	1.03	1.72	1.55	1.48
ACTAGCAGGCCAAGGGTCACTAAAGATTAGTCCG	3.83	4.08	3.84	0.469	4.13	2.31	0.0838	1.07
AGAATGAGGTTACCAAATATCAGGGAAACGCTTG	0.779	1.91	1.86	1.24	2.52	2.67	0.824	0.512
TAGCCTAGGTCAGGGGCCAGTATACCACGCGAAC	2.47	3.16	3.82	-0.891	2.16	1.91	0.583	-0.245
TCTTGTAAATCAAAGGTTAAGAAAGCCGAAGCCT	1.35	1.39	0.692	0.749	2.24	0.996	-0.284	-0.116
ATCGAAAAGTCGAGGTGAGTATAGAGAAAGGGAA	0.0212	0.371	0.476	-0.67	0.323	1.17	0.201	-0.198
CCGACTGGGGCATAAGGCTACCATAAGCCAGCCC	0.172	-0.0263	0.171	-0.797	-0.16	-0.225	-0.406	-0.345
TCTGCTAGGTCAGTTGGACAGCTAACGAGCTGCC	1.99	2.24	3.47	0.472	0.621	1.12	-0.399	-0.808
CGAACTAGGTCAGAACAGGAAAGTGAAGGATGAT	1.61	2.35	2.9	0.506	1.07	1.29	0.124	-0.115
CGTCCAAGGTCATAGGAGGTCAGTTAAGACAGAT	5.16	6.57	7.05	4.09	6.19	5.3	3	4.11
TCTAGTTAGTCAAAGGTCACACACTCGAAATGCG	4.84	6.12	5.68	2.03	7.09	3.97	1.9	2.57
ACTCGGAGGACAAAGGTCAGAGCAACGCCAGTGA	4.24	6.11	5.43	1.26	5.09	3.55	0.599	1.14
ATATGTAGGTAATCGGGTCATTCAGTTTGCGCAT	2.15	2.06	1.32	1.13	2.55	3.16	2.46	3.14
CCTACTGGGCCACGAAAGGTCATTTATTCAGTGA	4.32	4.41	4.2	0.751	4.96	3.5	0.944	2.76
GCTTACGGGTCAAAGGTTATAGCTTGAATAGAAT	3.13	6.69	4.63	2.37	8.87	3.57	-0.0839	1.45
GCTGCTAGGTCAACTGATGGTCAGCGAAAGCTCG	3.66	5.35	5.22	1.57	3.2	2.98	0.857	0.0996

Sequence	PBM binding z-score [1]	PBM binding z-score [2]	PBM binding z-score [3]	PBM binding z-score [4]	PBM binding z-score [5]	PBM binding z-score [6]	PBM binding z-score [7]	PBM binding z-score [8]
CAAACTAGGTCACCGCAAGGTCAAAGTCCGCATG	5.35	8.07	7.32	2.61	6.15	4.68	4.38	4.3
CCTAGTTGGTCAGGAGGACACACACCGGATATGA	1.58	1.2	1.73	-0.252	0.276	1.28	1.43	0.975
AATCCAGGGTCATCGTAGGCCAGAGTACGCACAG	3.82	5.9	5.22	3.32	6.77	4.55	1.86	4.06
TCTAGCAGGCCAAAGGGTCACTCAAGAGGTACGG	4.55	4.65	4.35	0.568	4.24	2.51	-0.172	1.2
CCTTACGGGTCACTGACAGGCTATAGCATTTGGA	2.85	5.13	4.79	1.86	5.2	2.41	-0.00278	0.687
CCTTACGGGTCACGCGGTTATAGCACGACGAGCG	3.87	5.86	5.88	1.3	6.68	3.17	0.416	1.19
CCTAGTTGGTCGGGAGGTCACACACCGGATATGA	4.12	4.67	3.83	0.718	5.07	3.56	2.93	3.06
ATATGTAGGTTATCGCGTCATTCAGTTTGCGCAT	0.515	0.647	0.634	0.806	1.03	0.388	0.235	0.254
AGTCAAACTTCATCTAGGTAACGTAAGATATGCT	-0.47	-0.19	0.544	0.281	0.109	0.484	0.329	-0.372
TCATATAGGTAAACGTGAAAGTCGAACGATATGA	-0.329	0.415	0.326	0.8	0.894	-0.0868	-0.279	-0.33
CGTCCAAGGTCAAGGTCATTGAAAGAGACTCGAA	5.3	7.02	7.64	3.89	7.4	4.39	3.82	5.11
TCCAGTAGGTTAGTCGGGGCATTCAGCCAACATA	0.924	0.125	0.158	1.18	0.345	1.19	0.383	0.673
AGAATGAGGTGATACGTAGATCAGGGAAGAAAGT	0.297	0.451	0.546	-0.351	0.719	1.57	0.357	-0.382
TCTTGTAGATCAAGCAGGTGAAGAAAGCCTGAGT	-0.296	-0.262	-0.325	0.591	0.0351	-0.0555	-0.319	-0.154
TCTTGTAGATCAAGCACGTTAAGAAAGCCTGAGT	-0.605	-0.0676	-0.183	0.721	0.234	-0.341	-0.599	-0.125
TCATATAGGTAAACTGGTGAAAGTCCGTAAGTTA	0.366	0.0786	-0.0648	1.19	0.361	0.34	0.281	0.358
CCTAGTTGGTCGAGGTCACACACGCTATAGGTAC	3.98	4.6	4.42	2.64	5.16	4.16	4.15	4.51
ATACCAAGGTGCTCGTGAGGTCGTTGATACTAAC	1.4	0.626	0.196	0.552	0.882	3.31	2.12	2.55
TGAATGAGGTTAACGATCAGGGAACGTGGCGTCG	0.791	1.96	1.19	0.898	2.81	2.52	0.403	0.222

Sequence	PBM binding z-score [1]	PBM binding z-score [2]	PBM binding z-score [3]	PBM binding z-score [4]	PBM binding z-score [5]	PBM binding z-score [6]	PBM binding z-score [7]	PBM binding z-score [8]
CCTATTGGGCCAAAAAGGTCATTGATGCCGATAA	4.34	4.44	4.07	0.773	4.53	3.25	0.389	2.18
TCAGACAGATGAAGGTAACTCAGGTACGCAGTCG	-0.403	0.326	0.197	1.34	0.965	1.03	-0.261	0.0374
AATACAGGGTCATGGTAGGCCAGAGTACGCACAG	3.69	5.54	4.93	3.15	6.91	4.38	1.95	3.24
CCAGACAGGTGAGAAGGTAATTCAGCCTCGATTA	0.446	0.488	0.401	-0.0232	0.24	0.0341	0.0221	-0.0971
CCTAGCAGGCCAATCTGGGTCACTCAAGGCTTGA	2.33	1.22	1.57	0.0731	0.984	3.9	0.369	0.000728
TCGAGTAGGTCAGGGGCATTCAGAATGGCGTCGA	2.9	3.14	3.99	0.647	2.5	1.6	0.0377	0.669
CGAACTAGGTCATCCAGGGCAGTGAATACATTGA	3.48	4.41	5.14	2.14	2.97	3.78	1.25	2.25
CTGACTGGGGCATAAGGTTACCATAAGCCAGCCC	1.92	1.99	1.46	-0.277	1.4	2.42	1.35	-0.328
ACAGGCAGGTGATGAAGGTAACTCAGGCTATCAT	0.415	-0.159	0.118	-0.414	0.0459	0.973	0.276	-0.29
GGAACGAGGGCAATTTGATAGCAGAGTTTGATGG	0.804	1.04	1.25	1.74	0.881	0.709	-0.191	0.777
TCTTGCAGATCAAGCAGGTTAAGAAAGCCTGAGT	-0.292	-0.332	-0.629	0.253	-0.0969	0.0949	-0.484	-0.141
CCTACTGGGCCACGAAACGTCATTGATTCAGTGA	-0.373	-0.321	0.105	-0.404	-0.385	-0.288	-0.682	-1.01
ATCTCTAGGTAAAGTCCAGTGAAAGATCGATAGA	0.254	0.207	0.536	0.396	-0.0378	0.245	0.0822	0.0331
GCTGCTAGGTCAACTGATTGTCAGCTAAAGCTCG	3.35	4.28	4.95	1.3	2.55	2.89	0.691	0.00113
CTACCAAGGTGAACAATGTCGTTGATTACTATTC	1.24	0.711	0.812	0.62	0.563	2.04	1.01	0.118
CGAACTAGGTCATTGACACGACAGTGAATAGTAA	2.5	3.57	4.22	2.37	2.52	2.53	0.751	1.15
TCTTGTAGATCAAGAGAGGTTAAGAAAGTGCGCT	0.846	0.415	0.178	0.14	1.21	2.27	-0.932	0.194
GTACCAGGGTGAATAGGTCGTTGATGAGTAGGCG	1.54	2.21	0.988	-0.386	2	1.21	0.463	0.626
ATCTCTAGGTAAGACTCGGTTCAGTGAAGAACGC	0.578	0.12	0.211	0.708	0.162	0.549	0.875	2.06
